Assay outcomes: PubChem BioAssay, several laboratories
The list is not random: actives were taken first. Their share in the collection is about 0.5%.
phage Ecoli inh = E. coli growth loss with phage present; AID 651602; inhibition, % at 11.9 µM; 360,000 tested, 0.26% active; growth absorbance; in the data active means inhibition above about 11%
E coli growth-1 = counter-screen for AddAB inhibitors: E. coli growth inhibition | 330,000 tested, 0.27% active | E. coli V3065 growth, OD600 absorbance, 18 h | inhibition, % at 11.9 µM;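 active means inhibition above the campaign's mean inhibition across all tested compounds plus 3 SD, cut at about 9.9% in these data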;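 further: uninfected addAB+ strain grown without phage in ampicillin broth; 0% = DMSO wells and 100% = ciprofloxacin 0.95 µg/ml wells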
AddAB inh = less growth of phage-infected E. coli with AddAB; 330,000 tested, 0.29% active; inhibition, % at 11.9 µM; AID 435030; E. coli expressing H. pylori AddAB, absorbance growth; in the data active means inhibition above about 12%;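 further: 0% = vehicle wells of infected cells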
Tat export inh = blocks Tat-dependent protein export in E. coli; AID 488895; inhibition, % at 10 µM; E. coli MC4100 TorA-mCherry Tat export, fluorescence; 340,000 tested, 0.036% active;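 active means mean replicate inhibition at least 50% and at least half of replicates individually reaching 50%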;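 further: exported cargo escapes ClpAP degradation while cytoplasmic cargo is degraded and loses fluorescence; 0% = median of neutral control wells and 100% = median of NaSCN control wells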
E coli growth-2 = E. coli growth inhibition; OD600 absorbance (concentration not given with the values); 330,000 tested, 0.21% active; Escherichia coli growth, OD600, 23 h; stronger effect = lower value;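 active means OD600 absorbance below the run mean of sample wells minus 3.6 SD, in any replicate, cut at about 0.56 in these data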
RecBCD conf = growth loss of phage-infected V66 E. coli, RecBCD confirmation screen; shares compounds with phage Ecoli inh; E. coli V66 + T4 2- phage, growth OD; inhibition, % at 11.9 µM; 890 tested, 45% active;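 active means mean inhibition over triplicates exceeding the hit threshold derived in the original primary screen, cut at about 11% in these data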
Ecoli viability = inhibits E. coli viability, flagging RecBCD hits as nonselective; shares compounds with phage Ecoli inh; absorbance (OD) growth; inhibition, % at 11.9 µM; 890 tested, 29% active; in the data active means inhibition above about 20%;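 further: E. coli strain V66 grown with compound alone and no phage infection; 0% = bacteria with DMSO vehicle only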
AddAB counter = growth loss of phage-infected AddAB E. coli, RecBCD counter-screen; shares compounds with phage Ecoli inh; E. coli expressing H. pylori AddAB + T4 phage, OD growth; gene 2 mutant T4, recBCD-deleted host; inhibition, % at 11.9 µM; 890 tested, 45% active; AID 651984;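 active means mean inhibition above the solvent-only control wells' mean plus 3 SD, cut at about 22% in these data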;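 further: higher means less bacterial growth from phage killing when AddAB is blocked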
Active calls of the source: *; . = no result shown; ! = a repeat was not active.

SMILES	phage Ecoli inh	E coli growth-1	AddAB inh	Tat export inh	E coli growth-2	RecBCD conf	Ecoli viability	AddAB counter
Cc1ccccc1C=CC(=O)c1ccc([N+](=O)[O-])o1	.	.	.	.	0.52	.	.	.
COc1ccccc1S(=O)(=O)Cc1ccc(C(=O)N2CCOCC2)o1	35*	1	5	-6	0.72	-1	-1	0
O=C(NN=C(Cc1ncc[nH]1)c1ccccc1)c1ccncc1	.	.	.	.	0.7	.	.	.
O=C(COCC(=O)NN=Cc1ccccc1F)NN=Cc1ccccc1F	.	.	.	.	0.7	.	.	.
CCc1c(C(=O)NN=Cc2cccs2)nnn1-c1nonc1N	.	.	.	.	0.62	.	.	.
COC(=O)c1ccc(COc2ccc(C=NN3CCN(C)CC3)cc2)cc1	.	.	.	.	0.67	.	.	.
O=S(=O)(Nc1ncccn1)c1ccc(NC(=S)Nc2ccccc2Cl)cc1	11*	3	7	-10	.	0	-2	6
O=C1CCCC2=C1C(c1ccc(Cl)cc1)C1C(=O)c3ccccc3C1=N2 (stereo unspecified)	0	-3	1	-1	0.66	.	.	.
COc1ccc(CCNC(=O)CC(NC(=O)c2ccccc2Cl)c2ccccc2)cc1 (stereo unspecified)	2	-1	0	0	0.71	.	.	.
C#CCOCCOCCOCCNc1nc(N2CCN(C(=O)Cn3cc(CC(C)O)nn3)CC2)nc(N2CCN(C(=O)C(CCCCN)n3cc(CCCC)nn3)CC2)n1 (stereo unspecified)	.	.	.	.	0.71	.	.	.
O=c1[nH]cc(O)c(=O)[nH]1	3	-1	4	9	0.75	.	.	.
O=c1ccc2cc3c([nH]c4ccc(Br)cc43)oc-2c1O	14*	9	8	4	0.7	6	8	17
CC(Nc1cccc2ccccc12)C(=O)NN=Cc1ccccn1 (stereo unspecified)	.	.	.	.	0.68	.	.	.
COc1cccc(-c2cnc(C(O)c3ccc(F)c(C)c3)[nH]2)c1 (stereo unspecified)	12*	.	.	.	.	6	9	3
O=C(CCCc1ccccc1)NCc1cn2ccsc2n1	96*	1	-4	6	0.73	-2	-1	4
CC=C(C)C(=O)NCCN1C2=NCC(C)N2CC1Cc1ccc(OC)cc1 (stereo unspecified)	.	.	.	.	0.68	.	.	.
Oc1ccc(C=NNC(=S)Nc2ccccc2)nc1	22*	.	.	.	.	22*	27*	32*
CC(=NNc1cc(C)c2cc(C)ccc2n1)c1ccccn1	17*	.	.	.	.	1	1	3
CCc1ccccc1NC(=O)NNC(=O)c1ccc2ccccc2c1O	5	4	1	7	0.71	.	.	.
Cc1noc(NS(=O)(=O)c2ccc(N)cc2)c1C	11*	8	10	-2	0.66	3	2	23*
O=C(NC(Nc1nc2ccc([N+](=O)[O-])cc2s1)(C(F)(F)F)C(F)(F)F)c1ccccc1Cl	15*	11*	14*	-2	0.59	8	11	6
COc1ccc(NC(=O)Nc2cccc3ccccc23)c(OC)c1	1	0	1	-17	0.71	.	.	.
NC(=O)/C(=C\c1ccc([N+](=O)[O-])o1)c1ccco1	100*	.	.	.	.	102*	103*	101*
COC(=O)c1ccc(C=NNC(=O)c2ccccc2Cl)cc1	.	.	.	.	0.67	.	.	.
CC1(C)CC(=O)C(C=Nn2cnc3ccccc3c2=O)=C(O)C1	.	.	.	.	0.68	.	.	.
SMILES	phage Ecoli inh	E coli growth-1	AddAB inh	Tat export inh	E coli growth-2	RecBCD conf	Ecoli viability	AddAB counter
O=C(Oc1c(Br)cc([N+](=O)[O-])cc1Br)c1cccnc1	13*	6	10	22	0.48*	14*	17	18
CC(=NNC(=O)c1cc(-c2cccc([N+](=O)[O-])c2)n[nH]1)c1ccc(Cl)cc1	.	.	.	.	0.69	.	.	.
COc1cc(/C=N/NC(=O)c2ccncc2)ccc1O	100*!	-3	-2	-9	.	-2	-1	-1
C=CCn1c(SCC(=O)NC2CCCC2)nnc1-c1ccccn1	1	0	2	-3	0.67	.	.	.
Cc1ccnc2c1ccc1ccccc12	3	2	2	0	0.6	.	.	.
COc1ccc(-n2c(Cc3cccn3C)nnc2SCC(=O)Nc2ccccc2)cc1	2	-2	7	1	0.77	.	.	.
Cc1ccc(S(=O)(=O)NC(C(=O)N2CCC3(O)CCCCC3C2)c2ccccc2)cc1 (stereo unspecified)	.	.	.	.	0.69	.	.	.
CCOc1ccc(/C=C/C(=O)c2cc(Br)ccc(=O)c2O)cc1	16*	9	13*	1	0.69	7	10	3
FC(F)Sc1ccc(NC(=S)NCC2CCCCC2)cc1	13*	9	8	-8	0.54	3	5	6
CCN(CC)S(=O)(=O)c1cccc(C(=O)NN=C(C)c2ccc(O)cc2O)c1	.	.	.	.	0.7	.	.	.
On1onc2c3cc(-c4ccccc4)nc3ccc21	13*	11*	11	-12	0.47*	7	11	4
CC(C)CC1(C(=O)O)NC(c2ccccc2O)C2C(=O)N(C(C)C)C(=O)C21 (stereo unspecified)	3	-2	0	1	0.78	.	.	.
O=C(NCCc1cn2ccccc2n1)c1cc(COc2c(F)cccc2F)on1	12*	7	10	-18	0.55	2	5	6
COc1ccc(N(CC(=O)Nc2cccc(C)c2C)S(=O)(=O)c2c(C)[nH]c(=O)[nH]c2=O)cc1	100*	0	1	6	0.69	-5	-4	-3
CCn1cc(C(=O)NCC2CCCO2)c(=O)c2cc(F)c(N3CCN(C)CC3)cc21 (stereo unspecified)	3	2	2	-3	0.74	.	.	.
O=[N+]([O-])c1cc([N+](=O)[O-])c(Oc2c(Cl)cccc2Cl)cc1NN1CCCCC1	13*	0	4	1	0.71	-3	-4	-1
CCCC(=O)Nc1cc(=O)n(C)c(=O)n1C	53*	1	2	4	0.67	1	1	0
Nc1nc2cc(Br)ccc2o1	14*	.	.	-16	0.65	11*	11	28*
O=C(Nc1ccc(Cl)cc1)Nc1cc([N+](=O)[O-])ccc1F	4	1	3	-11	0.6	.	.	.
C=CCN=c1scc(-c2ccco2)n1/N=C/c1ccc(O)c(O)c1O	11*	7	6	11	.	6	7	3
CCOc1ccc(NC(=O)Nc2ccc3nsnc3c2)cc1	11*	3	5	-11	0.65	5	5	-1
CCCCn1nnnc1SCC(=O)c1cc(Cl)ccc1OC	0	-3	4	10	0.71	.	.	.
CCN(CC)S(=O)(=O)c1cccc(NC(=O)Nc2cccc(C(F)(F)F)c2)c1	11*	7	9	13	0.64	2	4	2
